# Test results: PubChem BioAssay AID1259415 (National Center for Advancing Translational Sciences (NCATS), 2018)
# Hit rate of the full screen: of about 410,000 compounds, about 18,000 (4.4%) were called active. About 7% were inconclusive and are not listed. Cut-off read from the data, not from the text of the source: active = activity change below about -60%; inconclusive = no clear call, values can overlap the other calls; inactive = above about -39%. Only a selection was taken, and actives are over-represented in it overall.
# Assay: qHTS Assay for inhibitors of the human cytomegalovirus (HCMV)
# Conditions: HFF cells, HCMV-luciferase reporter, 72 h; at 57.5 µM; stronger effect = lower value
# How it was run: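 HFF cells seeded 16 h at 37C, treated with compounds, infected with luciferase-reporter HCMV at MOI 1 PFU/cell; luciferase read at 72 h post infection, normalized to buffer-only and Salinomycin controls.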
# % is set by controls: 0 for no effect and ±100 for the full control effect.
row,SMILES,"activity change, negative = inhibition"
1,CCC(CC)C(=O)Nc1ccc(S(=O)(=O)Nc2nccs2)cc1,-32.7% (inactive)
2,Cc1ccccc1CSc1nc(-c2ccccc2)nc2c1Cc1c(CO)cnc(C)c1O2,8.94% (inactive)
3,COC(=O)c1ccccc1NS(=O)(=O)c1ccc2c(c1)CCCN2C(C)=O,-2.94% (inactive)
4,COc1cc(CN(C(=O)c2ccccc2Br)c2ccccn2)cc(OC)c1OC,-1.41% (inactive)
5,CCOc1ccc(N2C(=O)CN(c3cccc4ccccc34)C2=S)cc1,28.1% (inactive)
6,O=C(Nc1ccc(Oc2ccccc2)cc1)C1CCN(S(=O)(=O)c2ccc(Cl)cc2)CC1,-10.9% (inactive)
7,COc1ccccc1CNC(=O)c1ccc(-n2c(C)cc3c2CCCC3)cc1,-28.5% (inactive)
8,CCc1ccc(NS(=O)(=O)c2ccc3[nH]cc(C(=O)NCCc4cccc(C)c4)c(=O)c3c2)cc1,93.7% (inactive)
9,CN(C)CCNC(=O)c1cccc(-c2cnc3c(NC=O)cc(-c4cccc(C(F)(F)F)c4)cn23)c1,-61.3% (active)
10,CCOC(=O)c1c(CN2CCOCC2)n(-c2ccccc2)c2ccc(O)cc12,-73% (active)
11,CCc1ccc(CNC(=O)C2CCN(c3nnc(C)c4c(C)n(-c5ccc(C)cc5)nc34)CC2)cc1,-8.15% (inactive)
12,Cc1cc(C)c(C#N)c(Nc2cccc(Br)c2)n1,34% (inactive)
13,COc1ccc(CCNC(=O)c2cc(=O)c3c(C)cc(C)cc3o2)cc1OC,-6.54% (inactive)
14,CCc1c(C)nc2ncnn2c1N1CCC(C(=O)NCc2ccc3c(c2)OCO3)CC1,-29.2% (inactive)
15,COc1ccc(CCNC(=O)COC(=O)Cc2cc(OC)c(OC)c(OC)c2)cc1,-11.8% (inactive)
16,Cc1cccc(OCCCC(=O)Nc2ccc(S(=O)(=O)N3CCCC3)cc2)c1,10.4% (inactive)
17,COC(=O)c1ccc(NC(=O)c2cc3c(CO)cnc(C)c3oc2=Nc2cccc(C(N)=O)c2)cc1,-2.9% (inactive)
18,CCOc1ccccc1N1CN(Cc2ccccc2)CNC1=S,-2.1% (inactive)
19,COc1ccc(OC)c(CNC(=O)CN2C(=O)CCn3nc(-c4cn(C)c5ccccc45)cc32)c1,3.11% (inactive)
20,CCOC(=O)c1c(C)[nH]c2c1-c1ccccc1C(=O)C2=O,-99.7% (active)

row,SMILES,"activity change, negative = inhibition"
1,CCCCc1nn2c(=O)cc(COC(=O)c3cccc(NC(=O)COc4ccccc4)c3)nc2s1,31.4% (inactive)
2,Fc1ccccc1C(c1nnnn1Cc1ccc2c(c1)OCO2)N1CCN(Cc2ccccc2)CC1 (centres undefined),-2.67% (inactive)
3,Cc1ccc(C(=O)N/N=C\c2cc(Br)c(Br)o2)cn1,-32.6% (inactive)
4,COc1ccccc1C(=O)N1O[C@]23C=C[C@]14C[C@@H](O)CC[C@]4(C)C2CC[C@]1(C)[C@@H]([C@H](C)/C=C/[C@H](C)C(C)C)CC[C@H]13 (some centres undefined),27.5% (inactive)
5,Cc1ccccc1OCC(=O)Nc1ccc(N2CCN(C(=O)C(C)C)CC2)c(Cl)c1,1.1% (inactive)
6,C/C(=N\NC(=O)c1ccoc1C)c1ccccc1O,-91.4% (active)
7,O=C(C[C@H]1C(=O)N(c2ccc(F)c(F)c2)C[C@@H]1Cc1ccccc1)Nc1ccccc1,-93.1% (active)
8,O=C(CSc1nc(=O)[nH]c2c1CCCC2)Nc1cc(C(F)(F)F)ccc1Cl,-20.6% (inactive)
9,COc1ccc(Cn2ccnc2SCC(=O)NCc2ccco2)cc1,-17.3% (inactive)
10,COc1ccc(N(Cc2ccc(N(C)C)cc2)C(=O)c2ccc(S(C)(=O)=O)cc2)cc1,6.32% (inactive)
11,O=C(NCC1CCCO1)c1ccc(S(=O)(=O)Nc2ccc(F)cc2)cc1 (centres undefined),-30.8% (inactive)
12,CCCC(=O)Nc1nnc(CC(=O)OCC)s1,69.6% (inactive)
13,COc1ccc(Cl)cc1CSc1ncn[nH]1,-63.2% (active)
14,CCC(C)(C)NC(=O)CN(C(=O)C(=O)Nc1ccc2c(c1)OCCO2)C(C)(C)CC,21.3% (inactive)
15,COc1ccc(CCNC(=O)NS(=O)(=O)c2ccc(C)cc2)cc1OC,12.4% (inactive)
16,COc1cc(OC)cc(C(=O)Nc2cc3nn(-c4ccccc4)nc3cc2Cl)c1,99.1% (inactive)
17,CN(C)CCCNC(=S)N1CCN(c2nc(-c3ccccc3)cs2)CC1,-3.01% (inactive)
18,CCOC(=O)c1c(C)[nH]c(CCC(=O)NCCCN2CCN(c3cccc(Cl)c3)CC2)c1C,-37.8% (inactive)
19,COC(=O)[C@@]1(Cc2ccc(F)cc2)[C@H]2c3cc(C(=O)N(C)C)n(CCc4c[nH]c5ccc(OC)cc45)c3C[C@H]2CN1C(=O)c1ccccc1,-82.3% (active)
20,O=C(CCc1nc(CN2CCN(S(=O)(=O)c3ccc(Cl)cc3)CC2)no1)N1CCCCC1,30.2% (inactive)

row,SMILES,"activity change, negative = inhibition"
1,CC1CCCN(CCOCCOc2ccccc2-c2ccccc2)C1 (centres undefined),-71.7% (active)
2,O=C(Nc1ccc(OCC(=O)N2CCOCC2)cc1)c1cc(F)c(F)cc1Cl,4.25% (inactive)
3,Cc1ccc(CN2CCC(CNC(=O)c3cnn(-c4ccccc4Cl)c3C3CCN(C(=O)OC(C)(C)C)CC3)CC2)cc1,-65.8% (active)
4,Cc1nnnn1/C(=C\c1ccccc1)C(=O)OCC(=O)N1CC2(C)CC1CC(C)(C)C2 (centres undefined),-85.3% (active)
5,O=C(CSc1nc2ccccc2nc1Cc1ccccc1)N1CCCCC1,-18.6% (inactive)
6,Cc1cc(=O)oc(C)c1C(=O)Nc1cnc2ccccc2c1,38.4% (inactive)
7,COCCn1c(=S)[nH]c2cc(C(=O)NCCc3ccc(OC)c(OC)c3)ccc2c1=O,29.3% (inactive)
8,O=c1cc2nc(-c3ccccc3)nc(SCCOc3ccc(Cl)cc3)n2[nH]1,5.21% (inactive)
9,CCc1ccc(NC(=O)CCNS(=O)(=O)c2cccs2)cc1,24.2% (inactive)
10,Cc1cc(C)c2cc(C#N)c(N3CCNCC3)nc2c1,-15.9% (inactive)
11,CC1=NNC(=O)C1CC(=O)N/N=C/c1ccncc1 (centres undefined),42.5% (inactive)
12,CC1CCc2noc(NC(=O)c3ccc([N+](=O)[O-])cc3)c2C1 (centres undefined),26.6% (inactive)
13,O=c1oc2ccccc2cc1-c1csc(Nc2ccc(O)cc2)n1,-87.2% (active)
14,COc1ccc(CCn2cc3c(c2-c2ccc(Br)cc2)c(=O)n(C)c(=O)n3C)cc1OC,15.4% (inactive)
15,Cc1ccc(C(=O)C(=S)N2CCOCC2)cc1,6.2% (inactive)
16,Cc1cc2c(cc1C)[n+](C)cn2CC(O)COCC1CC=CCC1 (centres undefined),-71.1% (active)
17,Cc1cc(C)c2oc(C(=O)Nc3ccc(S(=O)(=O)N4CCCCCC4)cc3)cc(=O)c2c1,-9.78% (inactive)
18,CN(C(=O)CCNC(=O)Cn1ccc2ccccc2c1=O)c1ccc(Br)cc1,9.17% (inactive)
19,COc1cc(Br)cc2cc(S(=O)(=O)c3ccccc3)c(=O)oc12,14.3% (inactive)
